From PubChem
NPC1 prom act = activators of NPC1 promoter | Huh7 NPC1 promoter luciferase reporter, 24 h | Potency, µM (highest dose often 9.22 µM), most hits filed as activators | actives 2.4% (n = 320,000); also: nearly all actives have a fitted effect of over 60% in size
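NPC1 promoter–luciferase Huh7 cells; 24 h compound; luminescence.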
SMN2 splice up = enhancers of SMN2 splice variant expression; HEK293 SMN2-luciferase splicing reporter, luminescence, 30-36 h; actives 2.8% (n = 210,000); Potency, µM (top dose mostly 46.1 µM), hits mostly activators; also: nearly all actives have a fitted effect of over 55% in size
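HEK293 cells carry an SMN2 minigene-luciferase reporter in which exon 7 inclusion puts luciferase in frame. Cells were seeded at 2000 cells/well, attached for 10-12 hours, then exposed to compounds for 30-36 hours at 37C before ONE-Glo luminescence.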
Rab9 promoter act = activates the Rab9 promoter | AID 485297 | Potency, µM (highest dose often 9.22 µM), actives largely listed as activators | Huh7 Rab9 promoter-luciferase reporter, luminescence, 24 h | actives 2.8% (n = 320,000); also: nearly all actives have a fitted effect of over 60% in size
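Steps: seed 1500 Huh7 Rab9-luc cells per well, rest 2 h at 37 °C; add compound in DMSO; incubate 24 h; add luciferase reagent, 10 min ambient; read luminescence.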
ELG1 genotox = inducers of genotoxicity in HEK293T ELG1-luciferase cells; HEK293T ELG1-luciferase reporter, luminescence, 16 h; Potency, µM (top dose mostly 46 µM), usual class: activators; actives 1.3% (n = 330,000); also: nearly all actives have a fitted effect of over 60% in size
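DMSO vehicle served as control against compound-treated ELG1-luciferase HEK293T cells; exposure lasted 16 hr at 37 °C and 5% CO2, followed by ONE-Glo luminescence detection after 30 min.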
FLuc counter = firefly luciferase modulation, counter-screen for miR-21 project; AID 588342; P08659; actives 6.9% (n = 360,000); Potency, µM (doses to about 57.5 µM), usual class: inhibitors; purified FLuc, Km substrates, luminescence inhibition; also: nearly all actives have a fitted effect of over 55% in size
Target sequence (P08659 whole entry, looked up): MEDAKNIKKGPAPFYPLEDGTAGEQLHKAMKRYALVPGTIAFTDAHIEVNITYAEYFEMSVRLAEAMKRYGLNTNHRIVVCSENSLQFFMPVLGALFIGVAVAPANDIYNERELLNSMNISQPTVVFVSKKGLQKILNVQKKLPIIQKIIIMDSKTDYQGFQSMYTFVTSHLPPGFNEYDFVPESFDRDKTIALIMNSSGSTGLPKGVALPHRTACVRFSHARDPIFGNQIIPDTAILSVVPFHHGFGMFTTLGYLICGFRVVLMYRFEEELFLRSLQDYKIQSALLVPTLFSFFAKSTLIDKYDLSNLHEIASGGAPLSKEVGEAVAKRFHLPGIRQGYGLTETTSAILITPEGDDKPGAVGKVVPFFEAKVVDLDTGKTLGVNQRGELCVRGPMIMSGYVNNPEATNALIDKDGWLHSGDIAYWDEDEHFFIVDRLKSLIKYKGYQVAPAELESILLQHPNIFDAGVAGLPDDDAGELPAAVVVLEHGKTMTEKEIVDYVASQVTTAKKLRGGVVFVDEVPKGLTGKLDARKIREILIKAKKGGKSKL
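Purified P. pyralis luciferase (10nM final) with 10uM D-luciferin and 10uM ATP (Km levels) in 50mM Tris acetate pH 7.5, 10mM Mg acetate, 0.01% Tween-20, 0.05% BSA; qHTS 6-point titration, ~60 µM downward; luminescence read.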
Large screens that a line does not name were inactive. An excerpt weighted towards active compounds, which were near 7.4% of everything screened. Calls follow the shape of the dose curve; as a rule, active = well fitted curve in the direction sought with a large enough effect; inconclusive = small, poorly fitted or top-dose-only effect, or another doubt; inactive = no such curve, though single readings can be large; an effect the other way counts as inactive or inconclusive.

COc1ccc(/C=C2\SC(=S)N(Cc3cccnc3)C2=O)cc1C	FLuc counter 5.4µM
CC(C)[C@@H]1CC[C@@H](C)C[C@@H]1P(=O)(c1ccccc1)c1ccccc1	none (no result: SMN2 splice up, ELG1 genotox, FLuc counter)
COc1ccc(NC(=O)/C(=C\c2ccc3c(c2)OCO3)NC(C)=O)cc1	none
Cc1ccc(-c2nnc(-c3cccc(Br)c3)o2)cc1	NPC1 prom act inconclusive, SMN2 splice up 13µM, Rab9 promoter act inconclusive, ELG1 genotox 8.2µM, FLuc counter 4.8µM
Nc1c(-c2n[nH]c(=S)n2-c2ccc(Cl)cc2Cl)cnn1-c1ccccc1	none (no result: SMN2 splice up)
CCCOC1CCCN(C(=O)c2cc(COc3ccc(F)c(F)c3)on2)C1 (stereo not given)	NPC1 prom act 2.82µM, Rab9 promoter act 2.82µM, ELG1 genotox inconclusive, FLuc counter 21.3µM (no result: SMN2 splice up)
N#Cc1cccc(NC(=O)Nc2cccs2)c1	FLuc counter 15µM
N#Cc1c(N2CCCC(O)C2)nc(N)c2c(N)nc3c(c12)CC(=O)N3C12CC3CC(CC(C3)C1)C2 (stereo not given)	FLuc counter 5.4µM
COc1ccccc1NC(=O)CSc1ccc(-c2ccc(-n3cccn3)cc2)nn1	FLuc counter 1.51µM (no result: SMN2 splice up)
CC(=O)c1cccc(Nc2nc(-c3cccnc3)cs2)c1	NPC1 prom act 3.5µM, Rab9 promoter act inconclusive, FLuc counter 11µM (no result: SMN2 splice up)
Cc1ccc(-c2nc(-c3cccs3)c(-c3cccs3)[nH]2)cc1	none (no result: NPC1 prom act, Rab9 promoter act, ELG1 genotox)
Cn1c(-c2ccc(F)cc2)cnc1SCC(=O)N1CCCCC1	NPC1 prom act 0.56µM, SMN2 splice up 8.9µM, Rab9 promoter act 0.5µM, ELG1 genotox 2.6µM, FLuc counter 2.7µM
CCc1ccc(C(=O)COC(=O)c2cccs2)cc1	NPC1 prom act 2.5µM, Rab9 promoter act 1.4µM, ELG1 genotox 4.5µM, FLuc counter 0.19µM
COc1ccc(OCc2nc3ccccc3[nH]2)cc1	NPC1 prom act 1.6µM, SMN2 splice up 11µM, Rab9 promoter act 0.56µM, ELG1 genotox 1.8µM, FLuc counter 3.4µM
CSc1ccc(CNc2ccc(C)c(C)c2)cc1	NPC1 prom act inconclusive, Rab9 promoter act inconclusive, ELG1 genotox inconclusive, FLuc counter 15.1µM
O=C(Nc1ccccc1)c1cccc(N2CCCC2=O)c1	NPC1 prom act inconclusive, SMN2 splice up inconclusive, Rab9 promoter act inconclusive, ELG1 genotox 10.3µM, FLuc counter inconclusive
Cc1ccc2cc(-c3noc(C(C)(C)C)n3)c(=O)[nH]c2c1	none
COc1ccc(N2CCN(Cc3nc(-c4ccc(C)cc4)no3)CC2)cc1	none (no result: NPC1 prom act, Rab9 promoter act, ELG1 genotox)
COc1ccc(C)cc1NC(=O)Nc1ccc2c(c1)CCC2	FLuc counter 9.5µM (no result: SMN2 splice up)
Cc1ccnc(NC(=O)c2ccccc2NC(=O)c2ccc(Cl)cc2Cl)c1	ELG1 genotox inconclusive, FLuc counter 12µM (no result: SMN2 splice up)
CCCc1cc(C(=O)Nc2cc(Cl)ccc2O)no1	NPC1 prom act inconclusive, Rab9 promoter act inconclusive, ELG1 genotox 16µM, FLuc counter 11µM (no result: SMN2 splice up)
COc1cccc(C(=O)Nc2ccccc2NC(=O)c2cccc(OC)c2)c1	none (no result: SMN2 splice up)
COc1ccc(/C=C/C(=O)NC(=S)N2CCN(C)CC2)cc1	FLuc counter inconclusive
Cc1cccc2cc(CN(CCN(C)C)C(=S)Nc3ccccc3)c(=O)[nH]c12	none
CCOC(=O)CSc1nc(C(C)(C)C)nc2ccccc12	none (no result: SMN2 splice up)
NC(=O)Cc1ccc(Nc2nnc(-c3ccccc3)c3ccccc23)cc1	FLuc counter 21µM
Cc1ccc(-c2csc(NC(=O)C3=NN(c4ccccc4)C(=O)CC3)n2)cc1	FLuc counter 8.49µM
O=C(N/N=C/c1ccncc1)c1cc2c(ccc3ccccc32)o1	FLuc counter inconclusive
O=C(NCC1CCCO1)c1cn(Cc2ccccc2)nc1-c1ccccc1 (stereo not given)	none (no result: SMN2 splice up)
CCN(CC)c1ccc(/C=N/NC(=O)CNC(=O)/C=C/c2ccco2)cc1	FLuc counter 24µM (no result: SMN2 splice up)
Cc1ccc(-c2nc3[nH]c(=O)cc(NC(=O)c4cccs4)n3n2)cc1	FLuc counter 13µM (no result: SMN2 splice up)
COc1ccc(C(=O)c2sc(Nc3ccccc3)nc2C)cc1	FLuc counter inconclusive (no result: SMN2 splice up)
OB(O)c1ccc(Br)cc1	none (no result: NPC1 prom act, Rab9 promoter act, ELG1 genotox, FLuc counter)
COc1ccc(CCNC(=O)CC2SC(=NCCc3ccccc3)NC2=O)cc1OC (stereo not given)	none
CC(=O)Oc1ccc(-c2cccc(C(=O)O)c2)cc1	ELG1 genotox inconclusive, FLuc counter 3.8µM
